# Laboratory results: the supplement of paper PMC10646978
# ± gives the standard deviation.
# System: RAW-Dual (murine macrophage reporter line)
# Assay: NF-kB reporter (SEAP) activity fold change vs agonist alone; higher = enhanced NF-kB activity
# Details: modulator concentration 10 µM; agonist: CpG ODN 1826 0.5 ug/mL
# In short: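 RAW-Dual murine macrophage reporter cells were seeded at 50 000 per well in 384-well plates and pre-incubated 1 hour at 37 °C with compound pin-transferred to 10 μM final. After 1 hour, a PRR agonist was added and cells incubated overnight. Supernatant NF-κB (SEAP, QUANTI-Blue, 620 nm absorbance) and IRF (Lucia luciferase, QUANTI-Luc, luminescence) signals were divided by the mean agonist-only control on the same plate to give fold change. Two replicate plates were averaged, with errors by propagation.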
row,SMILES,NF-kB reporter
1,CC(=O)C1=C(C)OC2(O)c3ccccc3C(=O)C12O (stereo unspecified),0.903 ± 0.11
2,COc1ccc(NC(=O)CN(c2ccc(F)cc2)S(C)(=O)=O)c(OC)c1,0.872 ± 0.073
3,O=C(CCCN1C(=O)c2cccc3cccc(c23)C1=O)NCCO,1.04 ± 0.061
4,CCc1ccc2oc(-c3ccc(NC(=O)c4ccc(C)c([N+](=O)[O-])c4)cc3)nc2c1,1.02 ± 0.08
5,COc1cccc2c1C(=O)c1c(O)c3c(c(O)c1C2=O)C[C@@](O)(C(=O)CO)C[C@@H]3O[C@H]1C[C@H](N)[C@@H](O)[C@H](C)O1.Cl,0.114 ± 0.0074
6,CC(NCCC(c1ccccc1)c1ccccc1)c1ccccc1.Cl (stereo unspecified),0.274 ± 0.11
7,CC(=O)Nc1nc(C2CC2)cc(-c2ccco2)c1C#N,1.38 ± 0.23
8,Cc1ccc(N2C(=O)C(Cl)=C(Nc3cccc(C)c3C)C2=O)cc1Cl,0.739 ± 0.062
9,CC(C)C(C(=O)Nc1ccc(F)cc1)N1C(=O)c2ccccc2C1=O (stereo unspecified),0.911 ± 0.079
10,CCOC(=O)N1CCN(C(=O)CSc2nnc(-c3cccc(Cl)c3)o2)CC1,0.846 ± 0.18
11,O=C(CCC(=O)NN=Cc1ccc(O)cc1)NN=Cc1ccc(O)cc1,0.915 ± 0.073
12,COC(=O)C1=CN(C2CC2)C=C(C(=O)OC)C1c1ccccc1Cl,1.12 ± 0.1
13,O=C1NC(=O)[C@@H](c2cn3c4c(cccc24)CCC3)[C@@H]1c1c[nH]c2ccccc12,1.1 ± 0.051
14,CC1=NN(c2ccc(S(N)(=O)=O)cc2)C(=O)C1=Cc1ccc(N(C)C)cc1,1.02 ± 0.15
15,COc1ccc(N(CC(=O)Nc2ccccc2C(F)(F)F)S(C)(=O)=O)cc1,0.711 ± 0.14
16,COC(CNC(=O)CSc1ccc(F)cc1)c1ccc(C)s1 (stereo unspecified),1.07 ± 0.33
17,CCOC(=O)C1=C(C)NC2=C(C(=O)CC(C)(C)C2)C1c1ccccc1Br (stereo unspecified),0.993 ± 0.096
18,CC(C=CC1=C(C)CCCC1(C)C)=CC=CC(C)=CC(=O)O,1.29 ± 0.11
19,COc1ccc2c(Cl)c(C(=O)N3CCc4ccccc4C3)sc2c1,0.875 ± 0.13
20,O=C(Oc1ccc(O)c(CO)c1)c1ccccc1,1.15 ± 0.12
21,O=c1ccc2cc(O)c(O)cc2o1,1.34 ± 0.34

# Same assay, conditions: modulator concentration 10 µM; agonist: LPS 0.1 ug/mL
row,SMILES,NF-kB reporter
1,O=[N+]([O-])c1cc2c(cc1C=Nc1ccc(O)cc1)OCO2,1.09 ± 0.17
2,CCNC(=O)CCC/C=C\C[C@@H]1[C@@H](/C=C/C(O)CCc2ccccc2)[C@@H](O)C[C@@H]1O (stereo partly specified),0.965 ± 0.076
3,CCCS(=O)c1ccc2nc(NC(=O)OC)[nH]c2c1 (stereo unspecified),0.998 ± 0.1
4,C#CCN[C@@H]1CCc2ccccc21 [Prestw-1734],0.933 ± 0.11
5,CCOC(=O)c1ccccc1NC(=O)CN(c1cc(Cl)ccc1OC)S(C)(=O)=O,1.09 ± 0.067
6,Cc1ccccc1C(=O)Nc1nc(C(C)(C)C)cs1,0.997 ± 0.047
7,CC(Cc1ccc(O)c(O)c1)(NN)C(=O)O (stereo unspecified),0.979 ± 0.076
8,O=C(NN=Cc1ccc([N+](=O)[O-])o1)c1ccc(O)cc1,1.49 ± 0.097
9,O=C(CC12CC3CC(CC(C3)C1)C2)N1CCCCC1,0.99 ± 0.11
10,COC(=O)C1=CN(CC2CCCO2)C=C(C(=O)OC)C1c1ccccc1Br (stereo unspecified),0.956 ± 0.094
11,CCN(CC)C(=S)SSC(=S)N(CC)CC,0.633 ± 0.041
12,O=C(c1cc2cc(F)ccc2s1)N1CCc2ncncc2C1,1.03 ± 0.083
13,Cc1ccc(-n2ncnc2-c2ccccc2C)cc1Cl,0.787 ± 0.044
14,COc1ccc(N(CC(=O)NCCSCc2ccccc2)S(C)(=O)=O)cc1Cl,1.06 ± 0.071
15,COc1ccc(CNc2nc(N3CCC[C@H]3CO)ncc2C(=O)NCc2ncccn2)cc1Cl,0.629 ± 0.12
16,O=C(Cc1ccccc1)NC(NC(=S)Nc1ccc(O)cc1)C(Cl)(Cl)Cl (stereo unspecified),0.818 ± 0.098
17,CC(C)Oc1ccc(C(=O)NC2CCN(c3ncnc4c3CCCC4)CC2)cn1,1.14 ± 0.086
18,COc1ccc(S(=O)(=O)NCc2ccnc(N3CCOCC3)n2)cc1Cl,1.02 ± 0.08
19,CC(=O)OC(OC(C)=O)c1ccc([N+](=O)[O-])cc1,1.06 ± 0.069
20,CC(=O)C1=C(C)OC2(O)c3ccccc3C(=O)C12O (stereo unspecified),0.947 ± 0.089

row,SMILES,NF-kB reporter
1,COc1ccc(NC(=O)CN(c2ccc(F)cc2)S(C)(=O)=O)c(OC)c1,0.896 ± 0.067
2,O=C(CCCN1C(=O)c2cccc3cccc(c23)C1=O)NCCO,0.976 ± 0.078
3,CCc1ccc2oc(-c3ccc(NC(=O)c4ccc(C)c([N+](=O)[O-])c4)cc3)nc2c1,1.04 ± 0.059
4,COc1cccc2c1C(=O)c1c(O)c3c(c(O)c1C2=O)C[C@@](O)(C(=O)CO)C[C@@H]3O[C@H]1C[C@H](N)[C@@H](O)[C@H](C)O1.Cl,0.0523 ± 0.0041
5,CC(NCCC(c1ccccc1)c1ccccc1)c1ccccc1.Cl (stereo unspecified),0.64 ± 0.047
6,CC(=O)Nc1nc(C2CC2)cc(-c2ccco2)c1C#N,1.09 ± 0.09
7,Cc1ccc(N2C(=O)C(Cl)=C(Nc3cccc(C)c3C)C2=O)cc1Cl,0.897 ± 0.064
8,CC(C)C(C(=O)Nc1ccc(F)cc1)N1C(=O)c2ccccc2C1=O (stereo unspecified),1.06 ± 0.086
9,CCOC(=O)N1CCN(C(=O)CSc2nnc(-c3cccc(Cl)c3)o2)CC1,0.96 ± 0.065
10,O=C(CCC(=O)NN=Cc1ccc(O)cc1)NN=Cc1ccc(O)cc1,0.963 ± 0.062
11,COC(=O)C1=CN(C2CC2)C=C(C(=O)OC)C1c1ccccc1Cl,0.722 ± 0.07
12,O=C1NC(=O)[C@@H](c2cn3c4c(cccc24)CCC3)[C@@H]1c1c[nH]c2ccccc12,1.02 ± 0.17
13,CC1=NN(c2ccc(S(N)(=O)=O)cc2)C(=O)C1=Cc1ccc(N(C)C)cc1,0.967 ± 0.063
14,COc1ccc(N(CC(=O)Nc2ccccc2C(F)(F)F)S(C)(=O)=O)cc1,0.672 ± 0.27
15,COC(CNC(=O)CSc1ccc(F)cc1)c1ccc(C)s1 (stereo unspecified),1.1 ± 0.067
16,CCOC(=O)C1=C(C)NC2=C(C(=O)CC(C)(C)C2)C1c1ccccc1Br (stereo unspecified),1.07 ± 0.059
17,CC(C=CC1=C(C)CCCC1(C)C)=CC=CC(C)=CC(=O)O,0.943 ± 0.078
18,COc1ccc2c(Cl)c(C(=O)N3CCc4ccccc4C3)sc2c1,0.87 ± 0.052
19,O=C(Oc1ccc(O)c(CO)c1)c1ccccc1,1.08 ± 0.071
20,O=c1ccc2cc(O)c(O)cc2o1,0.878 ± 0.044
